Several values for one entry are separate records, joined by “and”; a condition that tells them apart may be missing. Identical values can stand only once. About 9,300 (1.5%) of roughly 640,000 compounds were called active. Shown is part of a subset that was picked to be rich in actives. Values without a mark were called inactive. No stated cut-off is given here; in the data, active means inhibition above about 32%; inactive means the rest.

This experiment is described as follows: TEAD-YAP interaction inhibition, primary screen, TEAD-YAP interaction inhibitor project, luminescence, HEK-TIYL cells (AID 1259422).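 Further: 0% = median of test compound wells and 100% = reference inhibitor wells.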 The conditions noted are these: TEAD-Gal4/YAP UAS-luciferase luminescence, at 9.12 µM, stronger effect = higher value.
`Cc1cc(C)nc(NS(=O)(=O)c2ccc(NC(=O)/C=C/c3ccc(F)cc3)cc2)n1`: the inhibition is -8.5%.
In the case of `O=C1C=C(Nc2ccc(O)cc2)c2ccccc2C1=O`, the inhibition is 93.2% (active).
In the case of `C=CCN(CC=C)C(=O)/C=C/c1cccc([N+](=O)[O-])c1`, the inhibition was 7.6%.
Then `COc1cccc(C=Nc2ccc(N)c(Cl)c2)c1O`, with 6.6%.
For the compound `c1ccc(-c2noc(-c3cccs3)n2)nc1`, the inhibition was 33.7% (active).
With `COc1ccc(/C=C2\C(=O)N(c3ccc(Cl)c(C(=O)O)c3)N=C2C)cc1Br`, the inhibition is 0.17%.
With `COc1cc(C(=O)Nc2ncc(Cc3ccccc3Cl)s2)cc(OC)c1OC`, the inhibition is 57.5% (active).
For the compound `O=C(c1ccc(Nc2nccc(-c3ccc4c(=O)[nH]c(C5CC5)nc4c3)n2)cc1)N1CCCC1`, the inhibition was -6.26%.
For the compound `COCc1ccc(-c2ccc(OC3CCN(c4ncnc5nc[nH]c45)CC3)cc2)cc1`, the inhibition was -7.79%.
On to `C/C=C/c1ccc(Oc2ccc([N+](=O)[O-])c3cnccc23)c(OC)c1`, for which the inhibition was -0.05%.
`Cc1c(/C=N\NC(=O)c2cc3ccccc3o2)c2ccccc2n1C`: the inhibition was 49.3% (active).
Consider `COc1ccc(C(=O)N/N=C/c2c(O)ccc3ccccc23)cc1`, for which the inhibition was 58.3% (active).
On to `Clc1ccc(-c2cc(NCCCn3ccnc3)ncn2)cc1`, for which the inhibition is -76.3%.
As to `CCOc1ccc2cc(C#N)c(SCC(=O)NCc3ccc(OC)cc3)nc2c1`, the inhibition was 3.49%.
With `CCN1CCCC1CNC(=O)CSCc1nc(-c2ccccc2F)oc1C` (stereo unspecified), the inhibition is -9.37%.
For the compound `COCCNC(=O)Cn1cnc2c(nnn2-c2ccc(Cl)cc2)c1=O`, the inhibition is 2.42%.
For `COc1ccc2c(c1)CC(C(=O)Nc1nc3ccc(-c4cn[nH]c4C)cc3s1)CO2` (stereo unspecified) the value was 53.5% (active); for `COc1ccc(CCNc2ncnc3nc(-c4ccc(C(N)=O)cc4)[nH]c23)cc1`, -4.01%; for `CC1CCN(S(=O)(=O)c2cc(C(=O)Oc3cccc(NC(=O)c4ccccc4)c3)c(Cl)cc2Cl)CC1`, -2.37%.
Then `COc1ccc(Nc2cc(=O)oc3ccccc23)cc1`, with 36.2% (active).
For `Cc1nnc(NC(=O)CSc2nc3ccccc3cc2C#N)s1`, the inhibition is -10.2%.
Take `CCCCOC(=O)C1=C(C)NC2=C(C(=O)CC(C)(C)C2)C1c1ccc(Cl)cc1Cl` (stereo unspecified): the inhibition was 1.21%.
For `COc1ccc(Cl)cc1Nc1ncnc2c1c(-c1ccccc1)cn2-c1ccc(C)cc1`, the inhibition was -0.75%.
With `Brc1ccc(C2=CC(c3cccc(Br)c3)n3ncnc3N2)cc1` (stereo unspecified), the inhibition was 3.83%.
For the compound `CCc1c(C(=O)N2CCN(c3cccc(Cl)c3)CC2)[nH]c(C)c1C(C)=O`, the inhibition was 52.2% (active).
Regarding `COc1ccccc1N1CCN(c2ncnc3sc(C(=O)N4CCCCC4C)c(C)c23)CC1` (stereo unspecified), the inhibition is 6.82%.
As for `COc1cccc(/C=N/NC(=O)c2ccccc2I)c1O`, the inhibition is 13.4%.
Regarding `CCC(C)NC(=O)Nc1cccc(Cl)c1C` (stereo unspecified), the inhibition is -4.8%.
`CCCCNC(=O)NNC(=O)CSc1nc2ccccc2s1`: the inhibition was 9.84%.
Turning to `COc1cccc(-c2ccccc2NC(=O)C2CCN(Cc3ccccn3)CC2)c1`, the inhibition is 10.6%.
Consider `COc1cc(C(=O)Oc2ccccc2Cl)cc(OC)c1OC`, for which the inhibition is 0.19%.
As to `CCOC(=O)C1(CO)NC(c2ccc(O)cc2)C2C(=O)N(C)C(=O)C21` (stereo unspecified), the inhibition was -8.15%.
With `CN(CCC(=O)Nc1cccc(F)c1)Cc1ccccc1`, the inhibition was 2.01%.
On to `O=C(Nc1ccc2[nH]ncc2c1)c1ccnc(OC2CCN(Cc3ccccc3)CC2)c1`, for which the inhibition was 82% (active).
Take `c1ccc(CNc2nc(Nc3cccnc3)nc3c2ncn3-c2ccccc2)cc1`: the inhibition is 25.2%.
Consider `CCN1CCN(CC(=O)NCc2ccccc2Cl)C(=O)C1=O`, for which the inhibition was 2.39%.
Then `NS(=O)(=O)c1cccc(N=C2C(=O)Nc3ccc([N+](=O)[O-])cc32)c1`, with -2.91%; and `CN1CCc2nc(NC(=O)c3ccc(Cl)cc3Cl)sc2C1`, with -69.8%; and `O=C1NC(=S)S/C1=C/c1ccc(-c2ccc3c(c2)COC3=O)o1`, with -7.22%.
As to `COc1ccccc1N1CCN(S(=O)(=O)c2ccccc2[N+](=O)[O-])CC1`, the inhibition is 13%.
In the case of `Oc1ccc(/C=N/Nc2nn[nH]n2)c(O)c1`, the inhibition was -11.8%.
As to `O=C(Nc1ccccc1Br)c1ccc(Cl)c([N+](=O)[O-])c1`, the inhibition is -1.84%.
Turning to `c1ccc2c(-c3nc(NC4CC4)c4ncn(-c5ccsc5)c4n3)csc2c1`, the inhibition was 13.5%.
In the case of `Cc1ccc(CNS(=O)(=O)c2ccc(F)c(C(=O)Nc3cccc(Cl)c3)c2)cc1`, the inhibition was -4.88%.
Take `CC1=C(C(=O)OCC2CCCO2)C(c2cccs2)C2=C(CC(c3cccs3)CC2=O)N1` (stereo unspecified): the inhibition is 9.36%.
Consider `OCCC1CCCCN1c1ccnc2c(-c3ccc(F)c(Cl)c3)cnn12` (stereo unspecified), for which the inhibition was 41.4% (active).
Then `Oc1ccc(CCNc2nc(Nc3ccncn3)nc3c2ncn3Cc2ccc(C(F)(F)F)cc2)cc1`, with -4.85%; and `Cc1nc(NC(=O)c2cc(Br)ccc2Cl)sc1C`, with -57.6%.
Then `O=C(Nc1cccc(O)c1)c1ccc(C(=O)c2ccccc2)o1`, with 56.8% (active); and `COc1cc(/C=C2/SC(=S)N(CC(=O)O)C2=O)cc2c1OCO2`, with 2.97%.
With `CCOC(=O)C1=CN(C(C)C)C=C(C(=O)OCC)C1c1cccc([N+](=O)[O-])c1`, the inhibition was 4.81%.
Consider `NS(=O)(=O)c1ccc(CCNC(=S)Nc2ccccc2F)cc1`, for which the inhibition is 0.39%.
For the compound `O=C1CCC(=O)N1c1ccc(-c2nc3scc(-c4cccs4)c3c(=O)o2)cc1`, the inhibition was -7.68%.
Consider `O=c1c2cc(Cl)ccc2[nH]c(=S)n1Cc1cccnc1`, for which the inhibition was -1.08%.
For `CC1=Nc2cc(C(=O)O)ccc2Sc2ccccc21`, the inhibition was -2.24%.
In the case of `Cc1cc(N2CCN(c3ccccn3)CC2)nc2c(C)cccc12`, the inhibition was 2.36%.
With `Cc1nc(N2CCC(NCC(F)(F)F)CC2)nc2cc3c(cc12)CCC3`, the inhibition is -15.4%.
For `Cc1ccc2nc3c(cc(C#N)c(=O)n3-c3cccc(Cl)c3)c(=O)n2c1`, the inhibition is -0.14%.
Consider `COc1ccc(C2(C)SC(NC(C)=O)=NN2C(C)=O)cc1` (stereo unspecified), for which the inhibition is 17.7%.
Take `CCN(C(=O)C1CCC1)c1nnc(-c2ccc(OC)cc2)s1`: the inhibition was -89.3%.
For the compound `CCN(CC)S(=O)(=O)c1ccc(N2CCc3ccccc32)c([N+](=O)[O-])c1`, the inhibition is -8.71%.
For `CCOC(=O)Cn1c(=O)oc2cc(S(=O)(=O)N3CCN(CC)CC3)ccc21`, the inhibition was -3.33%.
Then `COc1ccc(S(=O)(=O)NCCCNS(=O)(=O)c2ccc(OC)cc2)cc1`, with 5.92%.
As for `O=C1CCCN1CCCNc1cc(N2CCN(c3ccccn3)CC2)ncn1`, the inhibition is 6.77%.
As to `Cc1cccc(N2CCN(C(=O)c3cccc(C#N)c3)CC2C)c1` (stereo unspecified), the inhibition was 41.6% (active).
Turning to `O=C(N/N=C/c1ccc([N+](=O)[O-])o1)c1cccc(F)c1`, the inhibition was -23.7%.
On to `COc1ccc(-n2nc(C(=O)N3CCN(C)CC3)c3ccccc3c2=O)c(OC)c1`, for which the inhibition is 3.03%.
Then `CCOC(=O)c1sc(NC(=O)c2cccc(Cl)c2)c(C(=O)OCC)c1C`, with -1.99%.
Then `CC(=O)c1c(C)oc2c1cc(NS(=O)(=O)c1ccc(C)cc1)c1ccccc12`, with 62.9% (active); and `Cc1ccc(Oc2ccc(NC(=O)c3ccc(Br)c([N+](=O)[O-])c3)cc2)cc1`, with 20.9%.
For the compound `COc1cccc(/C=C/C(=O)c2ccc3c(c2)OCCO3)c1`, the inhibition is -34.3%.
For `N#Cc1cnn(-c2nc3ccccc3[nH]2)c1N`, the inhibition was -4.74%.
Then `Nc1cc(Oc2ccc3ccccc3c2)c(Cl)cc1[N+](=O)[O-]`, with 2.07%; and `Fc1ccc(-c2cnc3ccc(NC4CCOCC4)nn23)cc1Cl`, with 43.8% (active).
Turning to `COC(=O)CNc1nc(Cl)nc(Nc2ccc(I)cc2C)n1`, the inhibition is -1.03%.
As for `C/C(=N\NC(=O)Cc1cccn1C)c1ccc(O)cc1`, the inhibition was -12.8%.
In the case of `COC(=O)C1=C(C)OC(N)=C(C#N)C1c1ccc(OCc2ccccc2)cc1` (stereo unspecified), the inhibition is -17.6%.
Consider `COc1ccc(Cl)cc1NC(=O)CC1C(=O)NCCN1C(=S)Nc1ccccc1` (stereo unspecified), for which the inhibition was 2.46%.
For the compound `Cc1c(C(=O)N2CCN(c3ccc(F)cc3)CC2)sc2ncnc(N(C)c3ccccc3)c12`, the inhibition was 6.56%.
Turning to `CCOc1cccc(/C=N/NC(=O)c2ccc(C)nc2)c1O`, the inhibition is 18.1%.
Turning to `O=C(O)c1ccc(-n2cccc2)cc1O`, the inhibition was 32.4% (active).
For `CC1=C(C(=O)Nc2ccc(Cl)cc2)C(c2cccc(Cl)c2)NC(=O)N1` (stereo unspecified) the value was 6.92%; for `N#Cc1c(-c2ccc(F)cc2)cc(C2CC2)nc1SCCN1C(=O)c2ccccc2C1=O`, 7.65%; for `CC(C)[C@@H](CO)Nc1ccc2ncc(-c3ccc(O)cc3)n2n1`, -7.09%.
In the case of `O=C(CNC1=NCCCCC1)c1ccc(-c2ccccc2)cc1`, the inhibition is -23.5%.
As to `CCOc1ccc(C(NC(=O)c2cc(OC)c(OC)c(OC)c2)c2cc(Cl)c3cccnc3c2O)cc1` (stereo unspecified), the inhibition is 9.91%.
In the case of `COc1cccc(-c2nnc(SCC(=O)Nc3ccccc3)n2-n2cccc2)c1`, the inhibition was 47.3% (active).
Take `Cc1ccc(-c2nc(-c3ccccc3Cl)no2)cc1`: the inhibition was -58.6%.
On to `COc1cccc(C(=O)/C=C\Nc2ccc(S(=O)(=O)Nc3nc(C)cc(C)n3)cc2)c1`, for which the inhibition is -30.1% and -6.6%.
In the case of `COc1ccc(/C=C2/N=C(c3cccc4ccccc34)OC2=O)c(OC)c1OC`, the inhibition is -1.88%.
As for `CC1CCN(C(=O)c2c[nH]c3ccc(S(=O)(=O)N(C)c4ccc(C(C)C)cc4)cc3c2=O)CC1`, the inhibition was -1.81%.

A word on the inhibition: it is the relative decrease from the control value, in per cent.

The values are drawn from PubChem BioAssay AID1259422 (The Scripps Research Institute Molecular Screening Center, 2018).
